# Screening data as filed in PubChem.
# This is a sample that favours compounds with a hit; in the whole collection about 8.8% have one here.
# HT1080 IDH1KD tx = toxicity to HT-1080 IDH1 knockdown cells (counter line); HT-1080 IDH1 knockdown viability, ATP luminescence, 48 h; Potency, µM (highest dose often 46.1 µM), inactives show at the top dose activity, negative = toxicity, actives largely listed as cytotoxic; 360,000 compounds, 2% hits;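 note: potency is the fitted concentration of half-maximal effect; 0% = DMSO wells and -100% = cell-free medium wells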
#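 Using the IDH1-knockdown HT-1080 line run in the same batch and compound series as the NT line, viability after 48 h at 37 °C was determined by CellTiter-Glo luminescence and expressed as % activity.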
# IL-1B inflam inh = blocks inflammasome-driven IL-1 beta release | 360,000 compounds, 4.7% hits | AID 743279 | THP-1 LPS/ATP IL-1B secretion, AlphaLISA, 16 h; active compounds read low | activity change, % at 57.5 µM; in the data active = activity change below about -50%; inconclusive = mostly about -30% to -49%
#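 Secreted IL-1B measured by AlphaLISA bead assay after 16 h compound exposure of THP-1 cells; compounds (final up to 57.5 uM) added 1 h before LPS (250 ng/mL) and ATP (1.25 mM) stimulation; lower signal means less secretion.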
# KB-V1 MDR tox = kills drug-selected multidrug resistant KB-V1 cells. 400,000 compounds, 3.4% hits. Potency, µM (top dose mostly 46.1 µM), hits mostly cytotoxic. KB-V1 MDR cells viability, CellTiter-Glo, 72 h; note: potency is the fitted concentration of half-maximal effect; nearly all actives have a fitted effect of over 60% in size
#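 Following 72 h at 37 degrees C with compound, KB-V1 cell viability was read by CellTiter-Glo luminescence, medium being phenol-red-free DMEM plus 10% FBS; concentration-response parameters came from normalized, curve-fitted qHTS data.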
# HT1080NT lethal = kills 2HG-producing HT-1080-NT fibrosarcoma cells; HT-1080-NT fibrosarcoma viability, CellTiter-Glo ATP luminescence, 48 h; Potency, µM (doses to about 46.1 µM), for inactives: top-dose activity, negative = less viability, hits mostly cytotoxic; 360,000 compounds, 1.6% hits;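 note: NT is the 2HG producing partner of a matched IDH1 knockdown line; potency is the fitted concentration of half-maximal effect; 0% = DMSO-treated cells and -100% = media-only wells without cells; nearly all actives have a fitted effect of over 55% in size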
#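 Fibrosarcoma NT cells, 750 per well in 5% FBS RPMI, were exposed to compound for 48 hours. Viability: CellTiter-Glo luminescence.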
# KB-3-1 tox = KB-3-1 parental cell cytotoxicity; KB-3-1 viability, CellTiter-Glo ATP luminescence, 72 h; Potency, µM (titrated, usually from 46.1 µM), actives largely listed as cytotoxic; 400,000 compounds, 1.4% hits; note: potency is the fitted concentration of half-maximal effect; nearly all actives have a fitted effect of over 60% in size
#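 Here the drug-naive KB-3-1 line serves as comparator for MDR sub-line selectivity; cells received compound titrations, 72 h at 37 °C, then CellTiter-Glo readout.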
# Starred values were filed as active, the others as inactive; i = inactive; ? = inconclusive; · = not tested or not shown. Unless noted, calls come from the whole dose curve; as a rule, active = well fitted curve in the direction sought with a large enough effect; inconclusive = small, poorly fitted or top-dose-only effect, or another doubt; inactive = no such curve, though single readings can be large; an effect the other way counts as inactive or inconclusive. Unless noted, % is set by controls: 0 for no effect and ±100 for the full control effect.
SMILES,HT1080 IDH1KD tx,IL-1B inflam inh,KB-V1 MDR tox,HT1080NT lethal,KB-3-1 tox
Cc1onc(-c2ccccc2)c1C(=O)NNC(=S)NC(=O)/C=C/c1ccccc1,?,33,2.9µM*,-13%,?
Cc1ccc(-c2nn(CC(=O)N(C)C)c(=O)c3ccccc23)cc1S(=O)(=O)N(C)C,1%,11,i,1%,i
CCOCCOC(=O)c1[nH]c2c(c1C)C(=O)CC(c1ccc(OC)c(OC)c1)C2 (configuration not stated),?,-26,?,?,i
COc1ccccc1N(CC(O)COc1ccc(C)cc1)S(=O)(=O)c1ccccc1 (configuration not stated),-2%,-93*,?,4%,i
O=C(CSc1nnc(-c2ccc(F)cc2)c2ccccc12)Nc1cccc(Cl)c1,-12%,-95*,?,-2%,i
COc1cc(OC)cc(C(=O)Oc2ccc(/C=N/Nc3nc4ccccc4s3)cc2OC)c1,-10%,-7,?,-10%,i
Fc1ccc(NC(=S)N/N=C/c2ccc(F)c(F)c2)cc1,11%,31,i,0%,i
CC(C)C(c1nnnn1C1CCCC1)N1CCc2ccccc21 (configuration not stated),-4%,7,i,-5%,i
CC(C)OC(=O)CN1C(=O)S/C(=C/c2ccc(N3CCCCC3)o2)C1=O,11µM*,-104*,i,?,i
Clc1cccc(CNc2ccn3nc(-c4ccccc4)cc3n2)c1,-27%,-6,i,?,i
S=C1NCc2cncnc2N1,26%,54,i,12%,i
Cn1c(=O)c2c(nc(NCc3ccccc3)n2Cc2ccccc2)n(C)c1=O,·,·,i,·,i
Cc1cc(C)c(S(C)(=O)=O)c(Oc2ccc(C(C)(C)C)cc2)n1,-28%,21,16µM*,0%,i
O=C(CN1CCN(c2ccc(O)cc2)CC1)Nc1cc(S(=O)(=O)N2CCCC2)ccc1Cl,-6%,-14,i,-2%,i
COc1cc(CNCCc2ccccc2)cc(Br)c1OCC(=O)Nc1ccccc1C,-13%,-67*,?,?,i
COc1cc(OC)cc(C(=O)Nc2ccccc2C(=O)NC2CC2)c1,?,11,6.5µM*,-28%,?
Cc1ccc(-c2csc3ncnc(NS(=O)(=O)c4ccc(Cl)cc4)c23)cc1,-2%,10,i,-15%,i
COc1ccc(/C=N/Nc2cc(C)nc(-n3nc(C)cc3C)n2)c(OC)c1,9.2µM*,-104*,?,?,i
CCN(CC)CCCn1c2c(c(SCC(=O)Nc3nc4ccccc4s3)nc1=O)CCC2,-9%,-51*,i,-19%,i
CCN(CC)C(=O)CSc1nnc(-c2ccccn2)n1Cc1ccccc1,9%,-10,i,-1%,i
O=[N+]([O-])c1ccc(NN=Cc2ccc(O)cc2)nc1,-4%,-3,i,1%,i
Cc1c(Cl)cccc1NC(=S)NCC1COc2ccccc2O1 (configuration not stated),-18%,-68*,i,1%,i
CN(Cc1cccs1)C(=O)c1ccc(S(=O)(=O)N2CCCCC2)cc1,-5%,0,?,24%,i
CC(C)NC(=O)C1(C)CSCC(=O)N1CCCN1CCOCC1 (configuration not stated),12%,15,i,19%,i
CC(C)NC(=O)c1ccc(-c2cc(C(F)(F)F)ccc2Cl)o1,-5%,-2,i,7%,i
O=C(NCc1ccccc1)c1ccc(NC(=O)C2CCC2)cc1,8%,-21,i,17%,i
COc1cccc(Nc2ccc([N+](=O)[O-])c3nonc23)c1,23µM*,41,i,15µM*,i
COc1ccc(C(CNC(=O)CCNS(=O)(=O)c2ccc(Br)cc2)N2CCOCC2)cc1 (configuration not stated),7%,10,i,8%,i
COc1ccc(C(=O)Nc2ccc(C(=O)OCC(=O)c3ccccc3)cc2)cc1,-15%,6,i,4%,i
